Mtb betalactam = beta-lactam sensitization of Mtb H37Rv; 0.27% of 330,000 active; M. tuberculosis H37Rv growth with meropenem, percent inhibition; inhibition, % at 25 µM; call rule not given here;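 note: growth measured after seven days incubation then overnight dye step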
Mtb FBA inh = inhibits M. tuberculosis FBA enzyme; 2.3% of 360,000 active; inhibition, % at 1 µM; purified M. tuberculosis FBA, fluorescence read-out; P9WQA3; in the data active = inhibition above about 27%
GDH-TPI counter = counter-screen for M. tuberculosis FBA inhibitors: GDH-TPI coupled enzymes | GDH-TPI coupled enzyme counterscreen, NADH absorbance | inhibition, % at 4.8 µM | 1.2% of 360,000 active | AID 588335; in the data active = inhibition above about 30%
Rv3671c protease = inhibits the M. tuberculosis serine protease Rv3671c. P9WHR9. inhibition, % at 5.96 µM. 0.048% of 320,000 active; in the data active = inhibition above about 38%;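 note: extracellular domain of Rv3671c used as enzyme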
Mtb UGM inh = Mtb UDP-galactopyranose mutase inhibition; P9WIQ1; purified UGM, fluorescence polarization probe displacement; inhibition, % at 10 µM; 0.06% of 320,000 active; AID 504406; in the data active = inhibition above about 10%, passing the limit was not always enough
Target sequence (P9WIQ1 whole entry, looked up): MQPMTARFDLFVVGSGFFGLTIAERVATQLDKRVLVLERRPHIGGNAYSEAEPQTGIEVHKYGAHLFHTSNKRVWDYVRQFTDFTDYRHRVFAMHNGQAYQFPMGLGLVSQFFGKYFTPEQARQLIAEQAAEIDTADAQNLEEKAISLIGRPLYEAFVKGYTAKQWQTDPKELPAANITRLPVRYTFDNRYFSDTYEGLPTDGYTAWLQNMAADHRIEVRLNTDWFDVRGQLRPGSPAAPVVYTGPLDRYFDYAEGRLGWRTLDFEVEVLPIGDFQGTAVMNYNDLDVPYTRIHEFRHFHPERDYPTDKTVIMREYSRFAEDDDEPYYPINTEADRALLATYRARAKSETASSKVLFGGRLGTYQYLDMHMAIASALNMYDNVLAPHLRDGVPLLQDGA
RecA splice inh = blocks M. tuberculosis RecA intein splicing | cell-free RecA intein splicing, fluorescence | inhibition, % (concentration not given with the values) | 0.75% of 290,000 active | AID 2221; in the data active = inhibition above about 30%
Each line names hits and unclear results; the compound was inactive in the other large screens. Most compounds without a hit are left out; they make up all but 4% or so of the library.

CC1C=CCC2C(=O)N(c3ccc(OC(=O)c4ccco4)cc3)C(=O)C12 (stereo unspecified)	none
Nc1ccn([C@@H]2O[C@H](CNCC3=CCOc4ccc(O)cc43)[C@@H](O)[C@H]2O)c(=O)n1	none (no result: Mtb betalactam, Rv3671c protease, Mtb UGM inh, RecA splice inh)
CC1(CC(=O)N/N=C/c2ccc(-c3ccc(C(=O)O)cc3)o2)OCCO1	GDH-TPI counter 59.6
Cc1ccc(-c2csc(NC(=O)CSC3=NCCS3)n2)cc1	RecA splice inh 58
NC(CCCCc1ccccc1)c1cccc2ccccc12 (stereo unspecified)	none (no result: Mtb FBA inh, GDH-TPI counter)
COc1ccc2cc3cc(C(=O)N4CCCCC4C)oc3nc2c1 (stereo unspecified)	Mtb FBA inh 40.4, GDH-TPI counter 49.0
CCOC(=O)c1ccc2nc(NC(=O)c3ccco3)sc2c1	GDH-TPI counter 36.5
Cc1cccc(NC(=S)NC(=O)/C=C/c2ccco2)c1	none
COCCn1c(O)c(/C=N/NC(=O)CSC(=S)N2CCCC2)c(=O)[nH]c1=S	GDH-TPI counter 32 (no result: RecA splice inh)
CC1S/C(=N/N=C/c2ccco2)NC1=O (stereo unspecified)	GDH-TPI counter 39
O=C(N=Nc1c(O)[nH]c2ccccc12)c1ccccc1NS(=O)(=O)c1cccs1	GDH-TPI counter 34
Cc1ccc(S(=O)(=O)c2c(N)n(-c3ccccc3)c3nc4ccccc4nc23)cc1	Mtb FBA inh 128.5
Cc1ccc(/C=N/Nc2nc(N3CCCCC3)nc(N3CCCCC3)n2)o1	none
Cc1cc(-c2nc3cccnc3s2)ccc1NS(=O)(=O)c1ccc2c(c1)OCCO2	Mtb FBA inh active
COc1ccc(CC(N)c2csc(Nc3ccc(C(C)=O)cc3)n2)cc1 (stereo unspecified)	GDH-TPI counter 38.4 (no result: Mtb betalactam, Rv3671c protease, Mtb UGM inh, RecA splice inh)
O=C1C=C(/C=C/c2ccccc2)C[C@@H](c2ccc(F)cc2)C1	none (no result: RecA splice inh)
COc1cccc(C2Nc3ccccc3NC3=C2C(=O)CC(C)(C)C3)c1OC (stereo unspecified)	GDH-TPI counter 34.8
COc1ccc(-c2cc(=Nc3c(C)n(C)n(-c4ccccc4)c3=O)c3ccccc3o2)cc1	Mtb FBA inh active
O=C(c1ccco1)N1CCN(c2ccc([N+](=O)[O-])cn2)CC1	GDH-TPI counter 31
COc1ccc(/C=C/C(=O)Nc2cccnc2Cl)cc1	GDH-TPI counter 31.2
COc1cccc(C(=O)N/N=c2/oc3ccccc3cc2C(N)=O)c1	none
COCCCNC(=S)Nc1ccc2nc(N3CCOCC3)cc(C)c2c1	none
CCOC(=O)N1CCC(Nc2c(N3CCN(c4cc(Cl)ccc4C)CC3)c(=O)c2=O)CC1	none
COCCNC(=O)C1(C)CCN(C(=O)c2ccc(C(F)(F)F)nc2C)C1 (stereo unspecified)	none (no result: Mtb betalactam, Rv3671c protease, Mtb UGM inh, RecA splice inh)
Cc1ccc(NC(=O)c2cnc(SCC(=O)c3ccccc3)n(C)c2=O)cc1	none
COCCn1c(=N)c(C(=O)NCc2ccco2)cc2c(=O)n3cc(C)ccc3nc21	Mtb FBA inh 149
CCOC(=O)/C(=N\Nc1ccccc1)P(=O)(c1ccccc1)c1ccccc1	GDH-TPI counter 51.0
COc1ccccc1COc1ccc2c(C)c(CCC(=O)O)c(=O)oc2c1C	none
Cc1ccc(S(=O)(=O)NN=Cc2ccccc2Cl)cc1	none (no result: Mtb betalactam, Rv3671c protease, Mtb UGM inh, RecA splice inh)
CC(=Cc1ccccc1)C=C1SC(=S)N(CCCC(=O)Nc2ccc(C(=O)O)c(O)c2)C1=O	GDH-TPI counter 31 (no result: Mtb betalactam, Rv3671c protease, Mtb UGM inh, RecA splice inh)
CCC(=O)NC(=S)Nc1ccc2oc(-c3ccc(OC)cc3)nc2c1	none
CCCn1cc(S(=O)(=O)c2ccc(C)cc2)c(=O)c2cc(OC)c(OC)cc21	Mtb betalactam inconclusive
O=C(N/N=C/c1cc(Br)c(Br)o1)C(O)c1ccccc1 (stereo unspecified)	none
CC(C)CCOCc1nc2sc3c(c2c(=O)[nH]1)CCC(C)C3 (stereo unspecified)	none
COc1ccc(NS(=O)(=O)c2ccc3oc(=O)c4[nH]c(=O)c(=O)n(C)c4c3c2)cc1	GDH-TPI counter 33.8
CCOC(=O)/C(C#N)=C/c1c(N2CCN(c3cccc(Cl)c3)CC2)nc2c(C)cccn2c1=O	none (no result: Mtb betalactam, Rv3671c protease, Mtb UGM inh)
C[C@H](CO)N1C[C@H](C)[C@H](CN(C)S(=O)(=O)c2ccc3ccccc3c2)OCc2cnnn2CCCC1=O	none (no result: Mtb betalactam, Rv3671c protease, Mtb UGM inh, RecA splice inh)
COc1cccc(CN2CC(C(=O)NCCCn3cccn3)CCC2=O)c1 (stereo unspecified)	none
Cc1c(NCc2cc(Cl)cc(Cl)c2O)c(=O)n(-c2ccccc2)n1C	none
O=S1(=O)NC(CC2=CCCCC2)C2CCCCC2O1 (stereo unspecified)	none
Nc1ccc(C(=O)N/N=C/c2cn(Cc3cccc(F)c3)c3ccccc23)cc1	GDH-TPI counter 32 (no result: Rv3671c protease)
COC1(OC)N=C(N)C2(C#N)C(c3cccc(Oc4ccccc4)c3)C12C#N (stereo unspecified)	none
COc1ccccc1/C=C/C(=O)Nc1cccnc1	GDH-TPI counter 34.8
CCc1n[nH]c(=S)n1/N=C/c1c(C)nn(-c2ccccc2)c1Cl	none
CCOP(=O)(OCC)c1nc(-c2ccc(C)cc2)oc1N1CCOCC1	Mtb FBA inh 168.9
O=C(N/N=C\c1ccc(COc2ccc([N+](=O)[O-])cc2)o1)c1ccc(Cl)cc1	GDH-TPI counter 41.8
O=C(COC(=O)CCNS(=O)(=O)c1ccccc1)NNC(=O)c1ccccc1	none
Cn1cccc1C(=O)OCc1ccc(C(C)(C)C)cc1	none
O[C@H]1C[C@H](c2ccccc2)N(CC2CCCCC2)C[C@@H]1n1cc(C2CC2)nn1	none (no result: Mtb betalactam, Rv3671c protease, Mtb UGM inh, RecA splice inh)
COc1ccc(-n2ccc(=O)c(C(=O)Nc3ccc(S(=O)(=O)Nc4nccs4)cc3)n2)cc1	GDH-TPI counter 40
Cc1ccc(C=NNC(=O)C(=O)Nc2ccc(Cl)c([N+](=O)[O-])c2)cc1	none (no result: Mtb betalactam, GDH-TPI counter, Rv3671c protease, Mtb UGM inh, RecA splice inh)
O=C(NC(=S)Nc1ccc2[nH]c(=O)[nH]c2c1)c1ccccc1[N+](=O)[O-]	none
Nc1c(Sc2ccccc2)c(=O)[nH]c(=O)n1Cc1ccccc1	none
Cc1[nH]c2ccccc2c1C(=O)C(=O)N1CCN(c2ccccc2F)CC1	none
CCCC[C@H]1COCCS(=O)(=O)N1Cc1ccccc1F	none
Cc1cc(=O)oc(C)c1C(=O)NCc1c(F)cc(F)cc1F	GDH-TPI counter 36 (no result: Mtb betalactam)
CN(/N=C/c1cc(Cl)ccc1O)C1=NS(=O)(=O)c2ccccc21	none
CC1(C)OC(c2ccccc2)=C/C(=C\C=N\NC(=O)c2ccncc2)O1	GDH-TPI counter 33.2
O=C(O)c1cc(-c2ccco2)nc2ccccc12	Mtb FBA inh 180.6
CN(C(=O)CN1C(=O)S/C(=C\c2ccc(Cl)cc2)C1=O)C1CCS(=O)(=O)C1 (stereo unspecified)	GDH-TPI counter 38.3
CCN(CC)c1ccc2cc(-c3nc4ccccc4[nH]3)c(=O)oc2c1	Mtb UGM inh 31 (no result: RecA splice inh)
Cc1ccc2cc3cc(C(=O)NCCCN4CCCC4=O)oc3nc2c1	Mtb FBA inh 156
COc1ccc(CCNC(=O)c2cc3c(=O)n4ccccc4nc3n(Cc3ccco3)c2=N)cc1OC	none
O=C(/C=C/c1ccc(O)c(O)c1)OC1C(O)CC(OC(=O)/C=C/c2ccc(O)c(O)c2)(C(=O)O)CC1O (stereo unspecified)	none
Cc1ccc(Cn2c(=N)c(C(=O)NCc3ccco3)cc3c(=O)n4ccccc4nc32)cc1	Mtb FBA inh 52
CCC(C)c1ccc(NC(=O)Nc2cccnc2)cc1 (stereo unspecified)	none
Cc1ccc(Sc2cnn(-c3ccccc3)c(=O)c2Cl)cc1	none
Cc1cc(-c2nc3ccccc3[nH]2)ccc1N	Mtb FBA inh 174.3
CCn1c(-c2ccc[nH]c2=O)nc2ccccc21	Mtb FBA inh 134.1
